Several values for one entry are separate records, joined by “and”; a condition that tells them apart may be missing. Identical values can stand only once. About 83,000 compounds went through this panel and 20% of them were active in at least one assay; those are over-represented in the sample as a whole.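 Method: cells in 96-well plates; compound added at one concentration; 48 h incubation; percent growth measured; values under 10 scored active.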 Activity calls are given as the source filed them.
What was measured:
Test in all cases: NCI-60 one-dose screen, 48 h (100 = growth as untreated, 0 = no growth, -100 = all killed)
Conditions in all cases: 10 µM unless noted
NCI-H23 lung = tested on: NCI-H23 lung
NCI-H226 lung = tested on: NCI-H226 lung
NCI-H322M lung = tested on: NCI-H322M lung
HOP-62 NSCLC = tested on: HOP-62 NSCLC
NCI-H460 lung = tested on: NCI-H460 lung
HOP-92 NSCLC = tested on: HOP-92 NSCLC
A549/ATCC NSCLC = tested on: A549/ATCC NSCLC
786-0 renal = tested on: 786-0 renal
COLO 205 colon = tested on: COLO 205 colon
DU-145 prostate = tested on: DU-145 prostate
K-562 leukemia = tested on: K-562 leukemia
MALME-3M melanoma = tested on: MALME-3M melanoma
MDA-MB-231 breast = tested on: MDA-MB-231 breast
RXF 393 renal = tested on: RXF 393 renal
SF-268 CNS = tested on: SF-268 CNS
SF-295 CNS = tested on: SF-295 CNS
SF-539 CNS = tested on: SF-539 CNS
UACC-257 melanoma = tested on: UACC-257 melanoma
M14 melanoma = tested on: M14 melanoma
NCI-H522 lung = tested on: NCI-H522 lung

Structure (SMILES) | growth (NCI-H23 lung) | growth (NCI-H226 lung) | growth (NCI-H322M lung) | growth (HOP-62 NSCLC) | growth (NCI-H460 lung) | growth (HOP-92 NSCLC) | growth (A549/ATCC NSCLC) | growth (786-0 renal) | growth (COLO 205 colon) | growth (DU-145 prostate) | growth (K-562 leukemia) | growth (MALME-3M melanoma) | growth (MDA-MB-231 breast) | growth (RXF 393 renal) | growth (SF-268 CNS) | growth (SF-295 CNS) | growth (SF-539 CNS) | growth (UACC-257 melanoma) | growth (M14 melanoma) | growth (NCI-H522 lung)
O=[N+]([O-])c1cccc2ccc(N/N=C/c3ccccc3O)nc12 | 72.4% (inactive) and 98.3% (inactive) | 83.4% (inactive) and 99.5% (inactive) | 88.2% (inactive) and 94.8% (inactive) | 85% (inactive) and 97.9% (inactive) | 91.9% (inactive) and 98.4% (inactive) | 67.7% (inactive) and 77.7% (inactive) | 97.3% (inactive) and 90.9% (inactive) | 102% (inactive) and 85.9% (inactive) | 68.1% (inactive) and 111% (inactive) | 88.7% (inactive) and 107% (inactive) | 19.9% (inactive) and 49.1% (inactive) | 96.2% (inactive) and 100% (inactive) | 72.6% (inactive) and 84.5% (inactive) | 84.6% (inactive) | 106% (inactive) and 99.2% (inactive) | 104% (inactive) and 102% (inactive) | 90.9% (inactive) and 101% (inactive) | 92.1% (inactive) and 85.4% (inactive) | 88.9% (inactive) and 107% (inactive) | 
O=C(c1ccncc1)c1c(Cc2ccccc2)ccc2ccccc12 | 55.2% (inactive) | 82.5% (inactive) | 74.2% (inactive) | 95.1% (inactive) | 89.8% (inactive) | 82% (inactive) | 72.2% (inactive) | 104% (inactive) | 87% (inactive) | 99.2% (inactive) | 101% (inactive) | 32.3% (inactive) | 70.2% (inactive) | 84% (inactive) | 117% (inactive) | 83.6% (inactive) | 95.3% (inactive) | -14.4% (active) | 108% (inactive) | 
O=C(O)c1cccc(Br)c1 | 111% (inactive) and 102% (inactive) | 98.5% (inactive) | 96.4% (inactive) and 95.8% (inactive) | 95.5% (inactive) and 100% (inactive) | 115% (inactive) and 105% (inactive) | 101% (inactive) and 102% (inactive) | 98.8% (inactive) and 87% (inactive) | 96.4% (inactive) and 96.8% (inactive) | 115% (inactive) | 113% (inactive) and 114% (inactive) | 89.4% (inactive) and 93.6% (inactive) | 99.5% (inactive) and 107% (inactive) | 97.9% (inactive) and 114% (inactive) | 108% (inactive) and 107% (inactive) | 101% (inactive) and 102% (inactive) | 94.3% (inactive) and 98.2% (inactive) | 94% (inactive) and 98.7% (inactive) | 97.6% (inactive) and 85.2% (inactive) | 99.7% (inactive) and 103% (inactive) | 
CC(=O)Oc1ccc(C2(c3ccc(OC(C)=O)cc3)C(=O)Nc3ccccc32)cc1 | 41.5% (inactive) and 54.4% (inactive) | 76.3% (inactive) and 82.9% (inactive) | 33.1% (inactive) and 33.7% (inactive) | 109% (inactive) and 93.1% (inactive) | 104% (inactive) | 68.4% (inactive) and 44.2% (inactive) | 96.1% (inactive) and 98% (inactive) | 107% (inactive) and 93% (inactive) | 4.98% (active) and 17.2% (inactive) | 89% (inactive) and 89.9% (inactive) | 78.9% (inactive) and 93.8% (inactive) | 128% (inactive) and 97.8% (inactive) | 95.4% (inactive) and 87.4% (inactive) | 66.4% (inactive) and 76.9% (inactive) | 96.7% (inactive) and 100% (inactive) | 71.8% (inactive) and 86.3% (inactive) | 97.2% (inactive) and 92.2% (inactive) | 110% (inactive) and 114% (inactive) | 112% (inactive) and 99.4% (inactive) | 
N#CC(=S)Nc1ccc(Cl)c(Cl)c1 | 3.93% (active) | 9.29% (active) | -3.76% (active) | 24.3% (inactive) | 9.12% (active) | -15.6% (active) |  | 14.2% (inactive) | -22% (active) | 18.6% (inactive) | 16.1% (inactive) | -13.4% (active) | -4.8% (active) | 13% (inactive) | 11% (inactive) | -0.242% (active) | 8.61% (active) | -6.42% (active) | 26.1% (inactive) | -14% (active)
COC(=O)c1cc(C(=O)OC)cc([N+](=O)[O-])c1 | 105% (inactive) | 108% (inactive) | 117% (inactive) | 94.8% (inactive) | 113% (inactive) | 105% (inactive) | 87.7% (inactive) | 92.9% (inactive) | 101% (inactive) | 113% (inactive) | 99.7% (inactive) | 113% (inactive) | 112% (inactive) | 118% (inactive) | 108% (inactive) | 111% (inactive) | 97.4% (inactive) | 82.7% (inactive) | 106% (inactive) | 90.6% (inactive)
CCOC(C)=N | 105% (inactive) | 112% (inactive) | 146% (inactive) | 101% (inactive) | 114% (inactive) | 89.7% (inactive) | 101% (inactive) | 100% (inactive) | 122% (inactive) | 118% (inactive) | 102% (inactive) | 177% (inactive) | 106% (inactive) | 114% (inactive) | 106% (inactive) | 121% (inactive) | 106% (inactive) | 104% (inactive) | 97.5% (inactive) | 
COc1ccc(/C=N/Nc2nc3ccccc3s2)cc1 | 105% (inactive) | 99.4% (inactive) | 86.7% (inactive) | 91.9% (inactive) | 97.3% (inactive) | 81.6% (inactive) |  | 111% (inactive) | 84.1% (inactive) | 105% (inactive) | 93.2% (inactive) | 44.2% (inactive) | 86% (inactive) | 97.5% (inactive) | 106% (inactive) | 97.1% (inactive) | 94% (inactive) | 103% (inactive) | 87.7% (inactive) | 89% (inactive)
CC(=O)c1cc2ccccc2o1 | 97.9% (inactive) | 107% (inactive) | 110% (inactive) | 99.7% (inactive) | 108% (inactive) | 106% (inactive) |  | 94.1% (inactive) | 114% (inactive) | 112% (inactive) | 97.9% (inactive) | 107% (inactive) | 99.9% (inactive) | 119% (inactive) | 106% (inactive) | 103% (inactive) | 89% (inactive) | 114% (inactive) |  | 
O=[N+]([O-])c1ccc(NC(c2ccccc2)c2ccc3cccnc3c2O)cc1 (centres undefined) | 32% (inactive) | 16.6% (inactive) | 29.8% (inactive) | 26.5% (inactive) | -16% (active) | 62.5% (inactive) |  | 18.3% (inactive) | 30.3% (inactive) | 22.5% (inactive) | 13% (inactive) | 17.2% (inactive) | 44.1% (inactive) | 43.9% (inactive) | 12.9% (inactive) | 14.5% (inactive) | 14% (inactive) | -4.88% (active) | 8.95% (active) | 17.9% (inactive)
Cc1cccc(Cl)c1N | 99.6% (inactive) | 118% (inactive) | 127% (inactive) | 104% (inactive) | 107% (inactive) | 94.1% (inactive) | 96.4% (inactive) | 113% (inactive) | 119% (inactive) | 109% (inactive) | 107% (inactive) | 111% (inactive) | 114% (inactive) | 126% (inactive) | 105% (inactive) | 102% (inactive) | 111% (inactive) | 95.5% (inactive) | 105% (inactive) | 105% (inactive)
COC1C(OC(N)=O)C(O)C(Oc2ccc3c(O)c(NC(=O)c4ccc(O)c(CC=C(C)C)c4)c(=O)oc3c2C)OC1(C)C (centres undefined) | 104% (inactive) and 93.7% (inactive) | 104% (inactive) and 90.5% (inactive) | 105% (inactive) and 102% (inactive) | 101% (inactive) and 98.5% (inactive) | 116% (inactive) and 94.9% (inactive) | 78.6% (inactive) | 105% (inactive) and 103% (inactive) | 94.2% (inactive) and 101% (inactive) | 108% (inactive) and 104% (inactive) | 106% (inactive) and 105% (inactive) | 79.4% (inactive) and 116% (inactive) | 121% (inactive) and 101% (inactive) | 108% (inactive) and 88.2% (inactive) | 104% (inactive) and 98.2% (inactive) | 104% (inactive) and 97.1% (inactive) | 92.7% (inactive) and 94.9% (inactive) | 98% (inactive) and 97.1% (inactive) | 104% (inactive) and 101% (inactive) | 102% (inactive) and 99.2% (inactive) | 44.3% (inactive) and 131% (inactive)

From PubChem BioAssay (NCI)
